# JMJD2A Tudor – qHTS Assay for Inhibitors of JMJD2A-Tudor Domain. hit rate 4.4% among 390,000. AID 504339, 2011. AlphaScreen JMJD2A-Tudor / H3K4me3 peptide binding. Potency, µM (highest dose often 114 µM), without a hit: at the top dose activity change, negative = inhibition, actives largely listed as inhibitors; note: potency is the fitted concentration of half-maximal effect; % is set by controls: 0 for no effect and ±100 for the full control effect; nearly all actives have a fitted effect of over 50% in size
# HP1b binding inh – HTS for Inhibitors of HP1-beta Chromodomain Interactions with Methylated Histone Tails | Chromobox protein homolog 1 (Homo sapiens), P83916 | AlphaScreen HP1-beta / biotin-H3K9me3 peptide binding | Potency, µM (doses to about 114 µM), for the others: at the highest dose activity change, negative = inhibition, actives largely listed as inhibitors | hit rate 0.56% among 390,000; note: potency is the fitted concentration of half-maximal effect; nearly all actives have a fitted effect of over 70% in size
#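 Compound inhibition of the preformed complex between 50 nM HP1-beta and 50 nM biotinylated H3K9me3 peptide was read by AlphaScreen. Buffer was PBS pH 7.4 with 0.01% Tween-20. Incubations ran 30 min at room temperature, with 10 ug/mL donor/acceptor beads.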
# BAZ2B inh – qHTS Assay for Inhibitors of BAZ2B. AlphaScreen BAZ2B-H3K14Ac peptide displacement. hit rate 4.4% among 360,000. Bromodomain adjacent to zinc finger domain protein 2B (Homo sapiens), Q9UIF8. Potency, µM (series often up to 114 µM), without a hit: at the highest dose activity change, negative = inhibition, most hits filed as inhibitors; note: potency is the fitted concentration of half-maximal effect; % is set by controls: 0 for no effect and ±100 for the full control effect; nearly all actives have a fitted effect of over 60% in size
#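 AlphaScreen luminescence quantifies BAZ2B engagement of H3K14Ac peptide; the protein and biotinylated peptide are both at 50 nM final, buffer PBS pH 7.4 with 0.01% Tween-20, all steps at room temperature.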
# PI5P4K alpha inh – qHTS for Inhibitors of phosphatidylinositol 5-phosphate 4-kinase (PI5P4K). Phosphatidylinositol 5-phosphate 4-kinase type-2 alpha (Homo sapiens), P48426. PI5P4Kalpha enzyme, ADP-Glo luminescence, 60 min; active compounds read low. max response, %. hit rate 1.2% among 330,000. AID 652105, 2013; active = max response of -50% or lower; inconclusive = between -30% and -50%; inactive = -30% or higher; note: value at the top dose of about 77 µM; % is set by controls: 0 for no effect and ±100 for the full control effect
#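 Enzyme plus substrate dispensed, test compounds pinned in, then ATP (5 microM final) added. After 60 min at RT, ADP-Glo reagent 1 for 45 min and reagent 2 for 30 min preceded luminescence imaging.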
# L3MBTL1 block – qHTS Assay for the Inhibitors of L3MBTL1; AID 485360, 2010; Lethal(3)malignant brain tumor-like protein 1 (Homo sapiens), Q9Y468; AlphaScreen L3MBTL1–H3K9me1 peptide binding; hit rate 0.66% among 230,000; Potency, µM (titrated, usually from 57.1 µM), inactives show at the top dose activity, negative = inhibition, usual class: inhibitors; note: potency is the fitted concentration of half-maximal effect; % is set by controls: 0 for no effect and ±100 for the full control effect; nearly all actives have a fitted effect of over 60% in size
#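 L3MBTL1 50 nM + b-AHA-H3(1-15)K9me1 75 nM, 30 min RT; compound added, 30 min RT; streptavidin donor/Ni-chelate acceptor beads 10 ug/mL each final, 30 min RT dark; AlphaScreen read.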
# G9a inh – qHTS Assay for Inhibitors of Histone Lysine Methyltransferase G9a. G9a H3K9 monomethylation, AlphaScreen, 2 h. Potency, µM (series often up to 102 µM), for the others: at the highest dose activity, negative = inhibition, actives largely listed as inhibitors. hit rate 8.8% among 350,000. AID 504332, 2011; note: potency is the fitted concentration of half-maximal effect; % is set by controls: 0 for no effect and ±100 for the full control effect; nearly all actives have a fitted effect of over 75% in size
#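 AlphaScreen detection with an anti-monomethyl H3K9 antibody quantified product after a 2 h room-temperature reaction containing 500 nM biotinylated H3K9 peptide, 20 µM SAM and 20 nM enzyme, which had been preincubated 15 min with compound.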
# Starred values were filed as active, the others as inactive; ? = inconclusive; nt = not tested or not shown; [ ] = another dose, or the depositor's remark. This is a sample that favours compounds with a hit; in the whole collection about 11% have one here. Unless noted, calls come from the whole dose curve; as a rule, active = well fitted inhibition curve with a large enough effect; inconclusive = small, poorly fitted or top-dose-only effect; inactive = no such curve, though single readings can be large or run the other way.
SMILES,JMJD2A Tudor,HP1b binding inh,BAZ2B inh,PI5P4K alpha inh,L3MBTL1 block,G9a inh
COc1ccc(-c2noc(-c3ccc(NCc4ccco4)c([N+](=O)[O-])c3)n2)cc1,2%,37%,0%,nt,nt,?
C#CCOCCOCCOCCNc1nc(N2CCOCC2)nc(N2CCN(C(=O)[C@H](CCCCN)n3cc(CCCC)nn3)CC2)n1,-20%,21%,nt,3,nt,nt
O=C(CCc1c[nH]c2ccccc12)Nc1ncccc1O,-36%,28%,56µM*,0,nt,?
COCCNC(=O)Cn1c(-c2cccs2)cc2cc(Cl)ccc21,-11%,24%,-12%,nt,nt,-19%[59 µM]
CCC(=O)N1CCc2cc(S(=O)(=O)NC(Cc3ccccc3)C(=O)NCc3cccc(OC)c3)ccc21 (stereo not given),-18%,11%,nt,nt,nt,-11%[59 µM]
c1ccc2c(c1)nc(NC1CCCCC1)c1nncn12,-12%,24%,-3%,-2,12%,45µM*
COCCNc1nc(C)c(C(C)=O)s1,-15%,45%,-29%,4,8%,40µM*
COCCNC(=O)C(=O)NNS(=O)(=O)c1ccc(Cl)cc1,-1%,45%,18%,-6,18%,nt
O=[N+]([O-])c1ccccc1CSc1ccccn1,-15%,-13%,-2%,1,7%,50µM*
CCC(C)NC(=O)Cn1c(=O)n(CCCC(=O)NCc2ccc(C)cc2)c(=O)c2ccccc21 (stereo not given),7%,22%,0%,nt,nt,3%[59 µM]
O=c1c2cn[nH]c2[nH]c(=S)n1-c1ccccc1F,?,-14%,?,nt,1%,8.9µM*
CCCc1noc(-c2ccc(N3CCCCC3)c([N+](=O)[O-])c2)n1,-14%,44%,-12%,nt,nt,-28%[59 µM]
O=[N+]([O-])c1ccc(NN=Cc2cccc([N+](=O)[O-])c2)cc1,?,-17%,nt,-17,nt,nt
O=C(NNC(=O)c1ccccc1-c1ccccc1C(=O)O)c1ccccc1,3%,43%,-19%,4,-3%,?
Cc1ccc(NC(=O)c2cc3c(=O)n(Cc4cccnc4)ccc3nc2C)cc1F,-12%,36%,-3%,nt,nt,-5%[59 µM]
O=C(/C=C/c1ccco1)N/C(=C\c1ccco1)C(=O)NCCc1nc2ccccc2[nH]1,?,0%,?,-12,?,45µM*
CSc1nsc(SC)c1C(=O)Nc1ccc(C)cc1,-12%,23%,?,-1,4%,25µM*
CSc1c(-c2ccccc2)nc2ccc(Cl)cc2c1C(=O)O,-2%,17%,-35%,-2,-6%,41%[12.7 µM]
COc1cccc(/C(O)=C2/C(=O)C(=O)N(Cc3ccco3)C2c2ccncc2)c1 (stereo not given),?,33%,?,1,-3%,28µM*
O=C(COC(=O)CSc1ccc2ccccc2c1)NC1CCCC1,-4%,43%,0%,-3,-9%,?
O=C(/C=C/c1ccco1)N(Cc1ccc(Cl)cc1)C1CCS(=O)(=O)C1 (stereo not given),-20%,-13%,-28%,-28,-7%,45µM*
NC(=O)c1ccccc1NC(=O)CCCN1C(=O)CCC1=O,11%,19%,8%,7,-2%,45µM*
COCCCN1C(=O)C(=O)/C(=C(/O)c2ccc(OC)cc2)C1c1cccc(OC)c1 (stereo not given),-8%,22%,-35%,1,1%,?
COc1ccc(NC(=O)N2CCC(n3nnc4cc(C)ccc43)CC2)cc1,-6%[57.1 µM],28%,6%,-3,-1%,-11%[59 µM]
CC(C)(C)NC(=O)CN(C(=O)CS(=O)CC(=O)Nc1ccc(F)cc1)c1ccc2c(c1)OCCO2 (stereo not given),0%,30%,0%,1,-20%,-26%
SMILES,JMJD2A Tudor,HP1b binding inh,BAZ2B inh,PI5P4K alpha inh,L3MBTL1 block,G9a inh
CCc1ccc(S(=O)(=O)NCc2cccnc2)cc1,-16%,26%,-8%,0,nt,nt
CC(NC(=O)COc1ccc(/C=N/NS(=O)(=O)c2ccccc2)cc1)c1ccccc1 (stereo not given),-3%,24%,8%,-5,-2%,50µM*
O=C(NCCc1ccccc1)c1ccc2c(c1)OCCO2,-11%,42%,3%,-10,nt,nt
Cc1cccc(C(=O)NNC(=O)C(=O)NC(C)(C)C)c1,?,47%,?,2,0%,28µM*
CC(C)Cc1nn2c(=O)cc(COC(=O)c3cccc(NC(=O)CCc4ccccc4)c3)nc2s1,-6%,41%,-12%,nt,nt,-12%[12.7 µM]
O=C(O)c1cc(/C=C/C(=O)c2cc(F)ccc2O)c2c(c1)COCO2,?,-6%,50µM*,-30,nt,nt
Cc1ccc2nc(-c3ccccc3)c(CC(=O)O)c(C(=O)O)c2c1,-9%,21%,?,-5,-7%,45µM*
COc1ccccc1N1CCN(C(c2cc3ccc(C)cc3[nH]c2=O)c2nnnn2C2CCCC2)CC1 (stereo not given),?,-1%,?,nt,-6%,28µM*
CCCCc1c(CCC)c(=N)c2ccccc2n1C,89µM*,35%,-4%[57.1 µM],-1,9%,11%[59 µM]
Cc1cccc(Nc2nnc(SCC3CCCCO3)s2)c1 (stereo not given),-3%,24%,-8%,-3,9%,10µM*
COc1cccc2c1Oc1ncccc1N(C(=O)CCC(=O)NC(C)C)C2,1%,29%,-7%[57.1 µM],nt,nt,-1%[59 µM]
Cc1nnc(SCC(=O)N/N=C/c2ccc(-c3ccc(C)c(Cl)c3)o2)s1,-10%,?,-35%,-22,-5%,11µM*
COc1ccccc1/C=C/CN1CC(C)OC(C)C1 (stereo not given),3.2µM*,?,45µM*,nt,-5%,?
CCc1cccc(-n2c(=O)c3cccnc3n2CC(=O)Nc2ccc(OC)c(Cl)c2)c1,-7%,44%,-1%,nt,nt,4%[59 µM]
Cc1[nH][nH]c(=O)c1C(c1c(C)[nH][nH]c1=O)c1cn(Cc2cccc3ccccc23)c2ccccc12,-27%[11.4 µM],28µM*,?,?,?,45µM*
c1cc(C(c2nnnn2C2CCCC2)N2CCOCC2)ccn1 (stereo not given),-10%,30%,10%,nt,-4%[11.4 µM],-40%[12.7 µM]
Cc1cc(C)c(Nc2nc3ccccc3n3c(C)nnc23)c(C)c1,-10%,13%,0%,nt,nt,-17%[59 µM]
CCOc1ccc(/C(O)=C2/C(=O)C(=O)N(CC3CCCO3)C2c2ccco2)cc1 (stereo not given),79µM*,18%,2%,7,?,?
O=C(CCCN1C(=O)/C(=C/c2ccccc2OC(F)F)SC1=S)Nc1cccnc1,18µM*,-23%,nt,-3,-24%,nt
COc1ccc(N2CCN(C(CNS(=O)(=O)c3ccc(OC)c(C)c3)c3ccco3)CC2)cc1 (stereo not given),25µM*,?,25µM*,nt,nt,7.9µM*
